Growth data for nine compounds are collected here from PubChem BioAssay (NCI).

About 83,000 compounds went through this panel and 20% of them were active in at least one assay; those are over-represented in the sample as a whole.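 A percent growth of 40 corresponds to 60% growth inhibition; 0 means no net growth; -100 means all cells died. Active threshold: below 10.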 Values without a mark were called inactive. Calls of active or inactive are those of the source.

Test in all cases: NCI-60 one-dose screen, 48 h (100 = growth as untreated, 0 = no growth, -100 = all killed)
Common to all, as to conditions: 10 µM unless noted

The test system of assay [1] is SR leukemia.
In assay [2] the test system is RPMI-8226 leukemia.
For assay [3], the system named is OVCAR-8 ovarian.
Assay [4] concerns OVCAR-5 ovarian.
Assay [5] relates to SK-OV-3 ovarian.
Assay [6] concerns IGROV1 ovarian.
Assay [7] deals with OVCAR-3 ovarian.
Assay [8] concerns HS 578T breast.
Assay [9] has as its system NCI/ADR-RES ovarian.
Assay [10] deals with T-47D breast.
The test system of assay [11] is BT-549 breast.
The subject of assay [12] is MDA-MB-435 melanoma.
The test system of assay [13] is SW-620 colon.
The subject of assay [14] is MCF7 breast.
The subject of assay [15] is HCT-116 colon.
For assay [16], the system named is HCC-2998 colon.
For assay [17], the system named is KM12 colon.
Assay [18] deals with OVCAR-4 ovarian.

`O=C1NC(=O)C(c2coc3cc(Br)ccc23)=C1c1c[nH]c2ccccc12`: the growth is 19.9% in [1]; 44.2% in assay [2]; 51.6% in [3]; 87.3% in [4]; 55.6% in [5]; 52.2% in assay [6]. The growth in assay [7] is 20.1%; in [8], 43.3%; in assay [9], 34%; in assay [10], 34.7%; in assay [11], 67.9%; in [12], -7.93% (active). Besides, the growth in [13] is 35.4%; in [14], 30.4%; in [15], 27.3%; in assay [16], 108%; in [17] it was 31.7%.
With `Clc1ccc(-c2cc(-c3ccccc3)nc(N3CCN(CCCNc4ccnc5cc(Cl)ccc45)CC3)n2)cc1`, the growth in [1] was 5.44% (active); in [2] it was 4.72% (active); in assay [3] it was -47.5% (active); in [4] it was 33.5%; in [18] it was 9.85% (active); in assay [6] it was -62.4% (active). Besides, the growth in assay [7] is -47.9% (active); in assay [8] it was -17.9% (active); in [9] it was 36%; in [10] it was -56.1% (active); in assay [11] it was 100%; in assay [12], -61.8% (active). Besides, the growth is -42.3% (active) in [13]; -18.5% (active) in assay [14]; -79.6% (active) in [15]; -73.4% (active) in assay [16]; 3.69% (active) in assay [17].
In the case of `C=CN(C(=O)N1CCN(c2cc3c(cc2F)c(=O)c(C(=O)O)cn3C2CC2)CC1)c1nc(-c2ccccc2)cs1`, the growth is 86.2% in assay [1]; 93.4% in assay [2]; 91.3% in assay [3]; 102% in assay [4]; 93.1% in assay [18]; 105% in [6]. Besides, the growth in assay [7] was 108%; in assay [8] it was 97.8%; in assay [9], 103%; in assay [10], 78.9%; in assay [11] it was 101%; in [12] it was 96.4%. The growth in assay [13] was 112%; in assay [14] it was 94.8%; in assay [15], 86%; in [16], 103%; in assay [17], 104%.
As for `CN(C)c1ccc(C(=S)c2ccc(N(C)C)cc2)cc1`, the growth in assay [1] is 33.2%; in [2], 83.1%; in assay [3], 88.5%; in [4] it was 94.8%; in [5], 82.4%; in assay [6], 59.3%. The growth in assay [7] is 80.7%; in [8], 94.1%; in [9], 28.7%; in assay [10], 74.2%; in assay [11], 83.5%; in assay [12], -13.2% (active). The growth was 43.9% in assay [13]; 46.4% in assay [14]; 57.8% in [15]; 70.6% in [16]; 47.2% in [17].
On to `c1cc(OCCCCCOc2cccc(-c3nc4ccccc4[nH]3)c2)cc(-c2nc3ccccc3[nH]2)c1`, for which the growth in [1] was -24.8% (active); in [2], -47.1% (active); in [3] it was 15.7%; in assay [4] it was 1.07% (active); in assay [18], 8.16% (active); in assay [6], 10.8%. Also, the growth is 16.8% in assay [7]; 25.3% in assay [8]; 0.274% (active) in assay [9]; 12.2% in assay [10]; 6.65% (active) in assay [11]; 8.32% (active) in assay [12]. Moreover, the growth was 12.7% in assay [13]; -2.42% (active) in [14]; 7.44% (active) in assay [15]; 14.2% in assay [16]; 8.91% (active) in [17].
`COc1ccc(/C=C2\c3cc(OC)c(OC)c(OC)c3CC[C@@H]2O)cc1F`: the growth in assay [1] is 3.9% (active); in assay [2] it was 28.1%; in assay [3], 25.4%; in [4], 76.2%; in assay [18] it was 57%; in [6] it was 43%. In addition, the growth in assay [7] is 4.82% (active); in assay [8], 37.3%; in assay [10], 43.6%; in assay [11] it was 23%; in assay [12], -35.6% (active); in assay [13] it was 28%. Further, the growth in assay [14] is 18.4%; in assay [15], 8.9% (active); in assay [16] it was 35.7%; in assay [17] it was 22.9%.
`c1ccc(-c2c(-c3ccccc3)[n+](Cc3ccc4ccccc4c3)cn2Cc2ccc3ccccc3c2)cc1`: the growth was -74.5% (active) in assay [1]; -54.9% (active) in assay [2]; -87.4% (active) in assay [3]; -29.1% (active) in assay [4]; -81.5% (active) in [18]; -73.8% (active) in assay [6]. Further, the growth is -91.1% (active) in assay [7]; -27.8% (active) in assay [8]; 70.5% in assay [9]; -74.3% (active) in [10]; -82% (active) in assay [11]; -91.3% (active) in assay [12]. Moreover, the growth in assay [13] is -79.8% (active); in assay [14], -83.8% (active); in assay [15] it was -87.5% (active); in assay [16] it was -93.3% (active); in assay [17], -80.2% (active).
Take `Nc1nc(N)c2c(n1)NC(c1cccc(Nc3ccnc4cc(C(F)(F)F)ccc34)c1)CC(c1ccc3c(c1)OCO3)=N2` (configuration not stated): the growth in assay [1] was 1.91% (active); in assay [2] it was 17%; in [3] it was 73.4%; in assay [4], 123%; in assay [18] it was 85.9%; in assay [6], 73%. Besides, the growth is 65.7% in [7]; 66.9% in [8]; 84.1% in assay [9]; 90.6% in [10]; 112% in assay [11]; 9.59% (active) in [12]. In addition, the growth in assay [13] was 54.6%; in [14], 33.3%; in assay [15], 39.9%; in [16], 75.7%; in [17], 38.6%.
Turning to `Cc1ccc(-c2csc(NC(=O)CSc3nc(N)cc(N)n3)n2)cc1`, the growth in assay [1] is 42.9%; in [2], 44%; in assay [3], 71%; in assay [4], 91.2%; in [5] it was 88%; in assay [6] it was 74.1%. Further, the growth in assay [7] was 73.2%; in assay [8], 87.6%; in assay [9], 51.8%; in assay [10], 19.6%; in [11], 52.1%; in [12] it was 63.2%. Besides, the growth in assay [13] is 93.6%; in assay [14], 50.6%; in assay [15], 41.8%; in assay [16], 86.8%; in [17], 77.5%.
